# Columns and labels:
# Assay in all cases: area under confluence curve of osimertinib + compound combination regimen (DTP regrowth); compare to osimertinib-only DTP control AUC of the same experiment (AUC (confluence x time, arbitrary))
# H1975 = test system: H1975
# Procedure, shortened: (§1)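 EGFR-mutant NSCLC lines were seeded at 20,000–30,000 cells/well in 48-well plates in RPMI 1640 with 10% FBS at 37 °C, 5% CO2. They got the EGFR inhibitor with a fixed-dose test compound upfront to the persister stage (10–21 days), then drug-free medium, or the inhibitor alone and then the test compound. Medium was refreshed every 3–4 days until inhibitor-only controls regrew to confluence. Area under the IncuCyte confluence–time curve came from Prism, median of triplicates where available.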
# HCC2279 = test system: HCC2279
# Procedure, shortened: as §1
# HCC2935 = test system: HCC2935
# Procedure, shortened: as §1
# HCC4006 = test system: HCC4006
# Procedure, shortened: as §1
# HCC827 = test system: HCC827
# Procedure, shortened: as §1
# II-18 = test system: II-18
# Procedure, shortened: as §1
# PC9 = details: test compound dose 1000 nM
# Procedure, shortened: as §1
structure (smiles),measurement,setting,value
Cn1cc(CNCC2CCN(c3ncc(C(=O)NO)cn3)CC2)c2ccccc21 [Quisinostat] + C=CC(=O)Nc1cc(Nc2nccc(-c3cn(C)c4ccccc34)n2)c(OC)cc1N(C)CCN(C)C [osimertinib],area under confluence curve,"H1975; test compound dose 10 nM, dosing schedule: sequential, osimertinib-only DTP control AUC in same experiment: 15943, DMSO control AUC in same experiment: 20657",1750
same,area under confluence curve,"H1975; test compound dose 10 nM, dosing schedule: upfront, osimertinib-only DTP control AUC in same experiment: 27804, DMSO control AUC in same experiment: 20657",5730
same,area under confluence curve,"HCC2279; test compound dose 10 nM, dosing schedule: sequential, osimertinib-only DTP control AUC in same experiment: 20224, DMSO control AUC in same experiment: 29252",6370
same,area under confluence curve,"HCC2279; test compound dose 10 nM, dosing schedule: upfront, osimertinib-only DTP control AUC in same experiment: 43517, DMSO control AUC in same experiment: 29252",12400
same,area under confluence curve,"HCC2935; test compound dose 10 nM, dosing schedule: sequential, osimertinib-only DTP control AUC in same experiment: 6271, DMSO control AUC in same experiment: 13875",6600
same,area under confluence curve,"HCC2935; test compound dose 10 nM, dosing schedule: upfront, osimertinib-only DTP control AUC in same experiment: 10360, DMSO control AUC in same experiment: 13875",6240
same,area under confluence curve,"HCC4006; test compound dose 10 nM, dosing schedule: sequential, osimertinib-only DTP control AUC in same experiment: 21234, DMSO control AUC in same experiment: 16638",5480
same,area under confluence curve,"HCC4006; test compound dose 10 nM, dosing schedule: upfront, osimertinib-only DTP control AUC in same experiment: 19238, DMSO control AUC in same experiment: 16638",4030
same,area under confluence curve,"HCC827; test compound dose 10 nM, dosing schedule: sequential, osimertinib-only DTP control AUC in same experiment: 8266, DMSO control AUC in same experiment: 27404",2780
same,area under confluence curve,"HCC827; test compound dose 10 nM, dosing schedule: upfront, osimertinib-only DTP control AUC in same experiment: 13929, DMSO control AUC in same experiment: 27404",4260
same,area under confluence curve,"II-18; test compound dose 10 nM, dosing schedule: sequential, osimertinib-only DTP control AUC in same experiment: 21122, DMSO control AUC in same experiment: 7080",426
same,area under confluence curve,"II-18; test compound dose 10 nM, dosing schedule: upfront, osimertinib-only DTP control AUC in same experiment: 22894, DMSO control AUC in same experiment: 7080",19200
COc1nn(C)cc1Nc1nccc(-c2c[nH]c3c(NC(=O)[C@@H](C)N4CCN(C)CC4)cccc23)n1 + C=CC(=O)Nc1cc(Nc2nccc(-c3cn(C)c4ccccc34)n2)c(OC)cc1N(C)CCN(C)C [osimertinib],area under confluence curve,"H1975; test compound dose 1000 nM, dosing schedule: sequential, osimertinib-only DTP control AUC in same experiment: 22968, DMSO control AUC in same experiment: 15857",19800
same,area under confluence curve,"H1975; test compound dose 1000 nM, dosing schedule: upfront, osimertinib-only DTP control AUC in same experiment: 27164, DMSO control AUC in same experiment: 15857",18200
same,area under confluence curve,"HCC2279; test compound dose 1000 nM, dosing schedule: sequential, osimertinib-only DTP control AUC in same experiment: 26096, DMSO control AUC in same experiment: 14404",23400
same,area under confluence curve,"HCC2279; test compound dose 1000 nM, dosing schedule: upfront, osimertinib-only DTP control AUC in same experiment: 33120, DMSO control AUC in same experiment: 14404",31200
same,area under confluence curve,"HCC2935; test compound dose 1000 nM, dosing schedule: sequential, osimertinib-only DTP control AUC in same experiment: 22314, DMSO control AUC in same experiment: 19215",20700
same,area under confluence curve,"HCC2935; test compound dose 1000 nM, dosing schedule: upfront, osimertinib-only DTP control AUC in same experiment: 29846, DMSO control AUC in same experiment: 19215",31500
same,area under confluence curve,"HCC4006; test compound dose 1000 nM, dosing schedule: sequential, osimertinib-only DTP control AUC in same experiment: 12791, DMSO control AUC in same experiment: 18415",12900
same,area under confluence curve,"HCC4006; test compound dose 1000 nM, dosing schedule: upfront, osimertinib-only DTP control AUC in same experiment: 17269, DMSO control AUC in same experiment: 18415",18700
same,area under confluence curve,"HCC827; test compound dose 1000 nM, dosing schedule: sequential, osimertinib-only DTP control AUC in same experiment: 15330, DMSO control AUC in same experiment: 21320",10400
same,area under confluence curve,"HCC827; test compound dose 1000 nM, dosing schedule: upfront, osimertinib-only DTP control AUC in same experiment: 20798, DMSO control AUC in same experiment: 21320",15000
same,area under confluence curve,"II-18; test compound dose 1000 nM, dosing schedule: sequential, osimertinib-only DTP control AUC in same experiment: 8624, DMSO control AUC in same experiment: 11834",1310
same,area under confluence curve,"II-18; test compound dose 1000 nM, dosing schedule: upfront, osimertinib-only DTP control AUC in same experiment: 10856, DMSO control AUC in same experiment: 11834",1640
O=C(CCCCCCC(=O)Nc1ccccc1)NO [Vorinostat] + C=CC(=O)Nc1cc(Nc2nccc(-c3cn(C)c4ccccc34)n2)c(OC)cc1N(C)CCN(C)C [osimertinib],area under confluence curve,"PC9; dosing schedule: sequential, osimertinib-only DTP control AUC in same experiment: 12065, DMSO control AUC in same experiment: 48219",7830
same,area under confluence curve,"PC9; dosing schedule: sequential, osimertinib-only DTP control AUC in same experiment: 14002, DMSO control AUC in same experiment: 31239",6670
same,area under confluence curve,"PC9; dosing schedule: upfront, osimertinib-only DTP control AUC in same experiment: 22175, DMSO control AUC in same experiment: 31239",7410
same,area under confluence curve,"PC9; dosing schedule: upfront, osimertinib-only DTP control AUC in same experiment: 22645, DMSO control AUC in same experiment: 48219",10400

# Reference: the supplement of paper PMC9794691
